Source: PubChem BioAssay (EPA / NIEHS)
Activity calls are given as the source filed them. How the source made its calls: active means hit-call score of the fitted dose curve at least 0.9, where 1 is the maximum; inactive means score below 0.9.

Columns and labels:
Conditions in all cases: mRNA level, 48 h; actives raise or lower the signal
[1] = read-out: Tumor necrosis factor receptor superfamily member 6 (Homo sapiens) (UniProt P25445); test: LTEA_HepaRG_FAS: Life Technologies and Expression Analysis (LTEA) Assay for Fas cell surface death receptor (FAS) using HepaRG (AID 2283447)
Summary of the method: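 Differentiated HepaRG cells in serum-free induction medium were exposed 48 h to 8 half-log concentrations up to 100 uM in 0.5% DMSO, in duplicate. FAS mRNA was measured by qRT-PCR normalised to ACTB, GAPDH and POLR2A; bidirectional fit versus DMSO.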

[2] = read-out: Fatty acid synthase (Homo sapiens) (UniProt P49327); test: LTEA_HepaRG_FASN: Life Technologies and Expression Analysis (LTEA) Assay for Fatty Acid Synthase (FASN) using HepaRG (AID 2283448);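 on AC50: differentiated human HepaRG liver cells in serum-free induction medium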
Summary of the method: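 FASN transcript measured by TaqMan qRT-PCR, normalised to three housekeeping genes, after 48 h chemical exposure of HepaRG cells. Eight-point half-log series from 100 uM in 0.5% DMSO, duplicates; gain or loss fitted against vehicle.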

[3] = read-out: Cyclin D2 (CCND2), CCND2 (gene 894); test: LTEA_HepaRG_CCND2: Life Technologies and Expression Analysis (LTEA) Assay for Cyclin D2 (CCND2) using HepaRG (AID 2283449);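 further: CCND2 transcript measured by TaqMan qRT-PCR and normalised to three housekeeping genes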
Summary of the method: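 HepaRG, 48 h dosing, 8-pt half-log curve from 100 uM, 0.5% DMSO; duplicate wells. Readout: CCND2 transcript by microfluidic qRT-PCR, housekeeping-normalised; bidirectional fit vs DMSO baseline.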

[4] = read-out: Cyclin Dependent Kinase Inhibitor 1A (CDKN1A), CDKN1A (gene 1026); test: LTEA_HepaRG_CDKN1A: Life Technologies and Expression Analysis (LTEA) Assay for Cyclin Dependent Kinase Inhibitor 1A (CDKN1A) using HepaRG (AID 2283450)
Summary of the method: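 HepaRG, 48 h dosing, 8-pt half-log series from 100 uM top, 0.5% DMSO vehicle, duplicates. Readout: TaqMan qRT-PCR of CDKN1A transcript, housekeeping-normalized (ACTB, GAPDH, POLR2A). Up/down curve fit relative to DMSO.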

[5] = read-out: Cyclin D1 (CCND1), CCND1 (gene 595); test: LTEA_HepaRG_CCND1: Life Technologies and Expression Analysis (LTEA) Assay for Cyclin D1 (CCND1) using HepaRG (AID 2283451)
Summary of the method: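 qRT-PCR (Fluidigm 96.96 array) read-out of transcript level, housekeeping-normalized (ACTB/GAPDH/POLR2A). HepaRG cells, 48 h chemical exposure, 8-point half-log series from 100 uM, 0.5% DMSO vehicle; gain or loss relative to DMSO baseline.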

[6] = read-out: catalase (CAT), CAT (gene 847); test: LTEA_HepaRG_CAT: Life Technologies and Expression Analysis (LTEA) Assay for catalase (CAT) using HepaRG (AID 2283452)
Summary of the method: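 HepaRG cells in serum-free induction medium, 0.5% DMSO vehicle, exposed 48 h in duplicate over 8 half-log concentrations from 100 uM. CAT mRNA measured by qRT-PCR, normalized to ACTB, GAPDH, POLR2A; bidirectional fit versus DMSO.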

[7] = read-out: flavin-containing dimethylaniline monooxygenases 3 (FMO3), FMO3 (gene 2328); test: LTEA_HepaRG_FMO3: Life Technologies and Expression Analysis (LTEA) Assay for flavin-containing dimethylaniline monooxygenases 3 (FMO3) using HepaRG (AID 2283453);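 on AC50: differentiated human HepaRG liver cells in serum-free induction medium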
Summary of the method: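 FMO3 transcript quantified by TaqMan qRT-PCR against three housekeeping genes after 48 h chemical exposure of HepaRG cells. Eight-point half-log series, top 100 uM, 0.5% DMSO vehicle; phenobarbital 1mM induction control; up- or down-regulation fitted.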

[8] = read-out: Cytochrome P450 (CYP1A1), CYP1A1 (gene 1543); test: LTEA_HepaRG_CYP1A1: Life Technologies and Expression Analysis (LTEA) Assay for Cytochrome P450 (CYP1A1) using HepaRG (AID 2283454)
Summary of the method: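 qRT-PCR read-out: CYP1A1 transcript normalized to three housekeeping genes, fitted bidirectionally against 0.5% DMSO vehicle baseline. Human HepaRG cells, 48 h chemical exposure, 8-point half-log series topping at 100 uM.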

[9] = read-out: Forkhead box O1 (FOXO1), FOXO1 (gene 2308); test: LTEA_HepaRG_FOXO1: Life Technologies and Expression Analysis (LTEA) Assay for Forkhead box O1 (FOXO1) using HepaRG (AID 2283456)
Summary of the method: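 HepaRG, 48 h exposure, 8-pt half-log series from 100 uM in 0.5% DMSO, duplicates; Fluidigm qRT-PCR mRNA, housekeeping-normalised; bidirectional fit vs DMSO baseline.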

[10] = read-out: growth arrest and DNA damage 45 (GADD45A), GADD45A (gene 1647); test: LTEA_HepaRG_GADD45A: Life Technologies and Expression Analysis (LTEA) Assay for growth arrest and DNA damage 45 (GADD45A) using HepaRG (AID 2283458)
Summary of the method: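 GADD45A expression was measured by TaqMan qRT-PCR against three housekeeping genes (ACTB, GAPDH, POLR2A) after 48 h treatment of HepaRG cells. Eight-point half-log series up to 100 uM in 0.5% DMSO, run in duplicate.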

[11] = read-out: Forkhead box O3 (FOXO3), FOXO3 (gene 2309); test: LTEA_HepaRG_FOXO3: Life Technologies and Expression Analysis (LTEA) Assay for Forkhead box O3 (FOXO3) using HepaRG (AID 2283459)
Summary of the method: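 qRT-PCR readout of FOXO3 transcript, normalized to three housekeeping genes (ACTB, GAPDH, POLR2A); gain or loss fitted against 0.5% DMSO vehicle. HepaRG cells, 48 h chemical exposure, 8-point half-log series, top 100 uM.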

[12] = read-out: growth arrest and DNA damage 45 (GADD45B), GADD45B (gene 4616); test: LTEA_HepaRG_GADD45B: Life Technologies and Expression Analysis (LTEA) Assay for growth arrest and DNA damage 45 (GADD45B) using HepaRG (AID 2283461)
Summary of the method: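 qRT-PCR read-out (Fluidigm TaqMan, housekeeping-normalized) of mRNA change in human HepaRG cells after 48 h chemical exposure; 8-point curve, top 100 uM, half-log steps, 0.5% DMSO vehicle; gain or loss fitted relative to DMSO baseline.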

[13] = read-out: ABC Transporter (ABCC3), ABCC3 (gene 8714); test: LTEA_HepaRG_ABCC3: Life Technologies and Expression Analysis (LTEA) Assay for ABC Transporter (ABCC3) using HepaRG (AID 2283462)
Summary of the method: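 qRT-PCR read-out of ABCC3 transcript, normalized to three housekeeping genes (ACTB, GAPDH, POLR2A), after 48 h chemical exposure of human HepaRG cells. Eight half-log concentrations, highest 100 uM, in 0.5% DMSO; gain or loss fitted relative to DMSO baseline.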

[14] = read-out: ABC Transporter (ABCB11), ABCB11 (gene 8647); test: LTEA_HepaRG_ABCB11: Life Technologies and Expression Analysis (LTEA) Assay for ABC Transporter (ABCB11) using HepaRG (AID 2283463)
Summary of the method: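 HepaRG, 48 h exposure, 8-pt half-log CRC top 100 uM, 0.5% DMSO vehicle, duplicates. Readout: TaqMan qRT-PCR of ABCB11 mRNA, housekeeping-normalized (ACTB/GAPDH/POLR2A). Bidirectional fit vs DMSO baseline.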

[15] = read-out: ABC Transporter (ABCC2), ABCC2 (gene 1244); test: LTEA_HepaRG_ABCC2: Life Technologies and Expression Analysis (LTEA) Assay for ABC Transporter (ABCC2) using HepaRG (AID 2283464)
Summary of the method: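 qRT-PCR (TaqMan, Fluidigm array) read-out of ABCC2 mRNA, normalized to three housekeeping genes. Differentiated HepaRG cells were treated 48 h in serum-free induction medium with 8-point half-log series from 100 uM in 0.5% DMSO; curves fitted bidirectionally relative to DMSO.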

[16] = read-out: Broad substrate specificity ATP-binding cassette transporter ABCG2 (Homo sapiens) (UniProt Q9UNQ0); test: LTEA_HepaRG_ABCG2: Life Technologies and Expression Analysis (LTEA) Assay for ABC Transporter (ABCG2) using HepaRG (AID 2283465)
Summary of the method: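 HepaRG, 48 h exposure, 8-pt half-log series from 100 uM, 0.5% DMSO vehicle, duplicates. Readout: ABCG2 transcript by qRT-PCR (Fluidigm array), housekeeping-normalized; bidirectional curve fit relative to DMSO baseline.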

[17] = read-out: ABC Transporter (ABCB1), ABCB1 (gene 5243); test: LTEA_HepaRG_ABCB1: Life Technologies and Expression Analysis (LTEA) Assay for ABC Transporter (ABCB1) using HepaRG (AID 2283460)
Summary of the method: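 HepaRG, 48 h exposure, 8-pt half-log series from 100 uM, 0.5% DMSO vehicle, duplicates. Readout: ABCB1 transcript by Fluidigm TaqMan qRT-PCR, housekeeping-normalized; bidirectional curve fit vs DMSO baseline.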

[18] = read-out: CFLAR gene, CFLAR (gene 8837); test: LTEA_HepaRG_CFLAR: Life Technologies and Expression Analysis (LTEA) Assay for CFLAR gene using HepaRG (AID 2283455)
Summary of the method: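 qRT-PCR read-out (Fluidigm/TaqMan) of CFLAR mRNA, normalized to three housekeeping genes, in differentiated human HepaRG cells after 48 h chemical exposure; 8-point half-log series from 100 uM in 0.5% DMSO; bidirectional curve fitting versus DMSO.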

Measured: AC50

Chain of Broad substrate specificity ATP-binding cassette transporter ABCG2 (Homo sapiens) (Q9UNQ0 whole entry, looked up): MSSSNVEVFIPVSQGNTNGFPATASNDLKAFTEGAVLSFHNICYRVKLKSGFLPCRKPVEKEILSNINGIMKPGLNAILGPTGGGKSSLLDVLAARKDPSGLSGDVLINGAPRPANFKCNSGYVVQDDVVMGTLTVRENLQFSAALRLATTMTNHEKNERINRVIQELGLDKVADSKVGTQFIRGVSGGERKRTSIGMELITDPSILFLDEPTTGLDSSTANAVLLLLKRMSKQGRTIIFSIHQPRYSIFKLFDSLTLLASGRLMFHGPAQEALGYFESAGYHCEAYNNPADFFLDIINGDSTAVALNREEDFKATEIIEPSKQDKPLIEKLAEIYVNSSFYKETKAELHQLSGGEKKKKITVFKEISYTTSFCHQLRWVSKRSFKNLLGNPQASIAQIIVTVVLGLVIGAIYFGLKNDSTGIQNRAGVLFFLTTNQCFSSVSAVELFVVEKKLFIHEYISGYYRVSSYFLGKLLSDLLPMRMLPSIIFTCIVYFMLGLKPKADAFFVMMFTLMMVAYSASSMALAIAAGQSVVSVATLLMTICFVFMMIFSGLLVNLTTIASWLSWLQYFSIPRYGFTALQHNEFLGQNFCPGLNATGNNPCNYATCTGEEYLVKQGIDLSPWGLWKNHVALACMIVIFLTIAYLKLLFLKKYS
Chain of Fatty acid synthase (Homo sapiens) (P49327 whole entry, looked up): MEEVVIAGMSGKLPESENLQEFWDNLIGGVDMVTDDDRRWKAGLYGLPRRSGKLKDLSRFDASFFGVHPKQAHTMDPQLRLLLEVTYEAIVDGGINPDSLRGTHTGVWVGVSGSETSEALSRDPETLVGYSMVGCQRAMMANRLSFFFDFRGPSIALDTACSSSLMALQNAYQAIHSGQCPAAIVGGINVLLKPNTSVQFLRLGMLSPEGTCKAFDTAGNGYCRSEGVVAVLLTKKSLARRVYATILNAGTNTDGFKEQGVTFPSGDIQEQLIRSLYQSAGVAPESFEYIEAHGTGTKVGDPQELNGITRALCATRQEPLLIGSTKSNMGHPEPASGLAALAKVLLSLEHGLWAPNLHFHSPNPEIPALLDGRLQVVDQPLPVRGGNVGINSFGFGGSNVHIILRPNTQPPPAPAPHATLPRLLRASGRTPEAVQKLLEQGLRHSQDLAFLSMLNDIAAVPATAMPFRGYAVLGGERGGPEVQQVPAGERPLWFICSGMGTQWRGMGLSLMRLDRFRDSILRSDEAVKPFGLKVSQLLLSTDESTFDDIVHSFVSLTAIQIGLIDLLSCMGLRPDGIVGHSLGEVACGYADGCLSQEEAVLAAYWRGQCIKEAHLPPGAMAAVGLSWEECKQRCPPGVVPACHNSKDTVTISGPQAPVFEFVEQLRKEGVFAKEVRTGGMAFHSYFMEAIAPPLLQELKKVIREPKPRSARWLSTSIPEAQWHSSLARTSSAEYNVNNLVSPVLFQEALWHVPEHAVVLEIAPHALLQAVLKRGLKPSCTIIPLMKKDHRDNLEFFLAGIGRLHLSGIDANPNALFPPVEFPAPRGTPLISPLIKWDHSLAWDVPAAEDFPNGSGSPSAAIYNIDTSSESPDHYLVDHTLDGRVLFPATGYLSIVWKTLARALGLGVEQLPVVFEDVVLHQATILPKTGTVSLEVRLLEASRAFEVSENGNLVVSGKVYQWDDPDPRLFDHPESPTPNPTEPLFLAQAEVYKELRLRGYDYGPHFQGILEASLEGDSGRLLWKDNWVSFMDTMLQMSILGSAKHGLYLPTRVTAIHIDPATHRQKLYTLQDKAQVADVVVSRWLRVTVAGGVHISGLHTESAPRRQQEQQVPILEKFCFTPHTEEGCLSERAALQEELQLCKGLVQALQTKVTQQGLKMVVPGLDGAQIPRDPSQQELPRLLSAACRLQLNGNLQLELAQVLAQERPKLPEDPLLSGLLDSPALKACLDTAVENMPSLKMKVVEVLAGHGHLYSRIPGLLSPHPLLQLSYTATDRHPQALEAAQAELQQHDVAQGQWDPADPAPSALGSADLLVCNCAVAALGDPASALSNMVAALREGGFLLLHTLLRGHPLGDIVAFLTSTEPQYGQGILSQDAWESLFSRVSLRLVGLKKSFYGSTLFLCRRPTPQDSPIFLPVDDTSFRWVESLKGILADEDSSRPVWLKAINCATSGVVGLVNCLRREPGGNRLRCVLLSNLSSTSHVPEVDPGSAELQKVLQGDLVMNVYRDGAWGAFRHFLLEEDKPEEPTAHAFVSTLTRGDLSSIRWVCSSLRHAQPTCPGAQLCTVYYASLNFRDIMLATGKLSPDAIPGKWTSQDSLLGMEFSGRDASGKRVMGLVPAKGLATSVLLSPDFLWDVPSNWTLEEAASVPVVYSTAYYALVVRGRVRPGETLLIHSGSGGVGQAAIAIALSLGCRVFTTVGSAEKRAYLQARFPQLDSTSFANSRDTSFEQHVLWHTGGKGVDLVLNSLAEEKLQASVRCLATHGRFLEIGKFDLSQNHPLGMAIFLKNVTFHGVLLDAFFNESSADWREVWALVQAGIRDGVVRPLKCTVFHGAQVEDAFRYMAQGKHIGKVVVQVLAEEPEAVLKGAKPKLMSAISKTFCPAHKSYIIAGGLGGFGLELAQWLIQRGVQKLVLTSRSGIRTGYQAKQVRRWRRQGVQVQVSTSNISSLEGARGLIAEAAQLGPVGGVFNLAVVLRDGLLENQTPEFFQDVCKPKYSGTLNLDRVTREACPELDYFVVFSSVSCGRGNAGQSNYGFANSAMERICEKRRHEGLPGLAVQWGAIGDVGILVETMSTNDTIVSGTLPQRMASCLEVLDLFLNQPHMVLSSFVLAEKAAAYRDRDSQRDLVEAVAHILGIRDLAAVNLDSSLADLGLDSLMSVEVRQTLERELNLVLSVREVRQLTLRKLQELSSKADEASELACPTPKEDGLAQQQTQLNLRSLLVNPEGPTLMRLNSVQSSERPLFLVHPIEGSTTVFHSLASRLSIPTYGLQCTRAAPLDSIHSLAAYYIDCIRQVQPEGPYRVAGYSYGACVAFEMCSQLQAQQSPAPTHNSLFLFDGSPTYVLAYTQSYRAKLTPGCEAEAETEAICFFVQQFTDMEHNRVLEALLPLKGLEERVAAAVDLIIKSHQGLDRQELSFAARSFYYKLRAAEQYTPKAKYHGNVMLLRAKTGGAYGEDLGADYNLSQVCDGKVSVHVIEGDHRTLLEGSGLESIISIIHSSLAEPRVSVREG

Cc1cnc(C2=NC(C)(C(C)C)C(=O)N2)c(C(=O)O)c1 (stereo not given)
active: [8] 71.2 µM
not listed: [17] | [18]
inactive: all other assays above

CC(C)=CC1C(C(=O)OCc2coc(Cc3ccccc3)c2)C1(C)C (stereo not given)
active: [8] 60.8 µM | [14] 50 µM | [15] 50 µM
not listed: [12] | [17] | [18]
inactive: all other assays above

Nc1c(Cl)c(Cl)nc(C(=O)O)c1Cl
active: [8] 50 µM
not listed: [11] | [17] | [18]
inactive: all other assays above

CO/N=C(/C1=NOCCO1)c1ccccc1Oc1ncnc(Oc2ccccc2Cl)c1F
inactive: [3] | [5]
active: [1] 50 µM | [2] 62.7 µM | [4] 28.5 µM | [6] 19.7 µM | [7] 24.9 µM | [8] 33 µM | [9] 10 µM | [10] 29.6 µM | [12] 29.7 µM | [13] 6.69 µM | [14] 29.2 µM | [15] 50 µM | [16] 8.72 µM

CS(=O)(=O)c1cc(C(F)(F)F)ccc1C(=O)c1cnoc1C1CC1
active: [8] 78 µM
not listed: [3] | [11] | [12] | [18]
inactive: all other assays above

C=C(C)CN(CC)c1c([N+](=O)[O-])cc(C(F)(F)F)cc1[N+](=O)[O-]
active: [8] 44.4 µM
not listed: [3] | [17] | [18]
inactive: all other assays above

CC1(C)C(C(=O)OC(C#N)c2cccc(Oc3ccccc3)c2)C1(C)C (stereo not given)
active: [8] 50 µM
not listed: [3] | [12]
inactive: all other assays above

CN=C=S
not listed: [3] | [11] | [12] | [18]
inactive: all other assays above
